# Screening data as filed in PubChem.
# In the library only some 1.1% were active in any assay of this set; here they are far more common.
# AmpC inh no detg: AmpC beta-lactamase inhibition without detergent | P00811 | AID 485341 | 330,000 tested, 0.52% active | Potency, µM (series often up to 57.1 µM), actives largely listed as inhibitors | AmpC nitrocefin hydrolysis, absorbance 480 nm, 0.0001% Triton; also: nearly all actives have a fitted effect of over 20% in size
#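 AmpC (5.3 nM in the dispensed reagent) in 20 mM phosphate pH 7.0 with 0.01% (detergent screen) or 0.0001% Triton X-100 was preincubated with compounds for 15 min at room temperature. Nitrocefin was then added from an 800 uM solution, and hydrolysis was followed at 480 nm.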
# Giardia FBPA inh-1: inhibitors of Giardia lamblia fructose-1,6-bisphosphate aldolase. purified Giardia FBPA. Potency, µM (highest dose often 59.6 µM), actives largely listed as inhibitors. 290,000 tested, 0.71% active; also: nearly all actives have a fitted effect of over 55% in size
# Target sequence (A8B2U2 whole entry, looked up): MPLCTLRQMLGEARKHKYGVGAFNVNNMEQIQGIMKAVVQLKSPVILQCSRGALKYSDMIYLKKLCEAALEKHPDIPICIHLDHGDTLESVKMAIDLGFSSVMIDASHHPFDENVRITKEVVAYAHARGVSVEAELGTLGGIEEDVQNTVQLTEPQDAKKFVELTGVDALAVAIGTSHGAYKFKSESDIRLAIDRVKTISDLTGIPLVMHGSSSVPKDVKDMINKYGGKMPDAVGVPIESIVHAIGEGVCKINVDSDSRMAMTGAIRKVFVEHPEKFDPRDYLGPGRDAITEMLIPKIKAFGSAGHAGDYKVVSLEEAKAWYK
#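 40 nM FBPA preincubated 10 min at RT with compound (up to 57.5 uM final), then substrate plus GAPDH/TPI/NAD/arsenate coupling and diaphorase/resazurin added. Fluorescence read after 20 min at RT, 525/598 nm.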
# AmpC inh detg: AmpC beta-lactamase inhibition with detergent present; P00811; 370,000 tested, 0.041% active; Potency, µM (series often up to 114 µM), actives largely listed as inhibitors; AmpC hydrolysis of nitrocefin, absorbance 480 nm, 0.01% Triton; also: nearly all actives have a fitted effect of over 25% in size
#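 20 mM phosphate pH 7.0 + 0.01% (detergent screen) or 0.0001% Triton X-100; 5.3 nM AmpC reagent; cpd preinc 15 min RT; nitrocefin (800 uM stock) to start; A480 q20 s × 4 min; Activity was normalised to no-enzyme and no-compound control wells.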
# SARS PLpro yeast: SARS-CoV PLP inhibition in yeast; AID 485353; Potency, µM (series often up to 32.9 µM), hits mostly activators; 330,000 tested, 0.19% active; S. cerevisiae expressing SARS-CoV PLpro, growth rescue; calls by dose curve; also: nearly all actives have a fitted effect of over 55% in size
# Giardia growth: inhibitors of Giardia lamblia growth; shares compounds with Giardia FBPA inh-1; Giardia lamblia trophozoite growth inhibition; Potency, µM (highest dose often 57.5 µM), hits mostly inhibitors; 1,500 tested, 5% active;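 also: trophozoites exposed to compound for 48 h at 37 °C; nearly all actives have a fitted effect of over 70% in size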
# Mammal cell tox: counter-screen for Giardia aldolase inhibitors: mammalian cell toxicity; shares compounds with Giardia FBPA inh-1; mammalian cell viability counter-screen, qHTS; Potency, µM (series often up to 57.5 µM), hits mostly inhibitors; 1,500 tested, 4% active; AID 2786;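 also: Chinese hamster ovary cells used as mammalian cytotoxicity surrogate; viability measured as cellular ATP by luminescence; compound exposure lasted 48 h before reading; nearly all actives have a fitted effect of over 60% in size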
# Giardia FBPA inh-2: confirmation of Giardia fructose-bisphosphate aldolase inhibitors; Potency, µM (top dose mostly 57.5 µM), most hits filed as inhibitors; AID 2787; purified Giardia aldolase enzyme activity, qHTS; 1,500 tested, 5% active; shares compounds with Giardia FBPA inh-1; also: nearly all actives have a fitted effect of over 45% in size
# Rabbit FBPA inh: blocks rabbit muscle aldolase in Giardia aldolase selectivity test; shares compounds with Giardia FBPA inh-1; Potency, µM (doses to about 57.5 µM), most hits filed as inhibitors; Rabbit muscle FBPA enzyme inhibition, selectivity counter-screen; 1,500 tested, 4% active; AID 2794; also: nearly all actives have a fitted effect of over 60% in size
# Target sequence (P00883 whole entry, looked up): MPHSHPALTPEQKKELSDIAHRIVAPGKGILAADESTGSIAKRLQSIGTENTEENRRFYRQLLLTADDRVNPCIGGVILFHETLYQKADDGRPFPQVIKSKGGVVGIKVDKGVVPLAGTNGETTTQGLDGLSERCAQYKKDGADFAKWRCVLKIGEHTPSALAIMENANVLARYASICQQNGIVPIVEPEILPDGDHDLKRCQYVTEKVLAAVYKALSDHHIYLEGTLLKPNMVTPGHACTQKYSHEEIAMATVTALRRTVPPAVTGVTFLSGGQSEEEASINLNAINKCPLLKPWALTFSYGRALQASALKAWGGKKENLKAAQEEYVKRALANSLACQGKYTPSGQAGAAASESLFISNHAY
# GAPDH counter: counter-screen for Giardia aldolase inhibitors: GAPDH coupling enzyme; GAPDH coupling enzyme counterscreen, biochemical, qHTS; 1,500 tested, 6% active; shares compounds with Giardia FBPA inh-1; Potency, µM (highest dose often 57.5 µM), actives largely listed as inhibitors; also: nearly all actives have a fitted effect of over 55% in size
# Hits are given with their value; i = inactive; ? = inconclusive; nt = no result given; [ ] = dose if it differs, or a comment. Unless noted, calls follow the shape of the dose curve; as a rule, active = well fitted curve in the direction sought with a large enough effect; inconclusive = small, poorly fitted or top-dose-only effect, or another doubt; inactive = no such curve, though single readings can be large; an effect the other way counts as inactive or inconclusive.
SMILES,AmpC inh no detg,Giardia FBPA inh-1,AmpC inh detg,SARS PLpro yeast,Giardia growth,Mammal cell tox,Giardia FBPA inh-2,Rabbit FBPA inh,GAPDH counter
O=C(O)c1ccc(NC(=S)NC(=O)c2cccnc2)cc1,i,3.5µM,i,i,i,i,i,i,i
CC[C@H](C)[C@H](NC(=O)[C@H](CO)NC(=O)[C@H](CC(C)C)NC(=O)[C@@H]1CCCN1C(=O)[C@@H]1CCCN1C(=O)[C@H](CC(=O)O)NC(=O)[C@@H](N)CC(=O)O)C(=O)N[C@@H](CC(=O)O)C(=O)N[C@@H](CC(C)C)C(=O)N[C@H](C(=O)N[C@@H](Cc1ccccc1)C(=O)N[C@@H](Cc1cnc[nH]1)C(=O)N[C@@H](CC(C)C)C(=O)N[C@@H](CC(C)C)C(=O)N[C@@H](CCCNC(=N)N)C(=O)N[C@H](C(=O)N[C@@H](CC(C)C)C(=O)N[C@@H](CC(C)C)C(=O)N[C@@H](CCC(=O)O)C(=O)N[C@@H](CC(C)C)C(=O)N[C@@H](C)C(=O)N[C@@H](CCCNC(=N)N)C(=O)N[C@H](C(=O)N[C@@H](CCC(N)=O)C(=O)N[C@@H](CO)C(=O)N[C@@H](CCC(N)=O)C(=O)N[C@@H](CCCNC(=N)N)C(=O)N[C@@H](CCC(=O)O)C(=O)N[C@@H](CCCNC(=N)N)C(=O)N[C@@H](C)C(=O)N[C@@H](CCC(=O)O)C(=O)N[C@@H](CCC(N)=O)C(=O)N[C@@H](CC(N)=O)C(=O)N[C@@H](CCCNC(=N)N)C(=O)N[C@H](C(=O)N[C@H](C(=O)N[C@@H](Cc1ccccc1)C(=O)N[C@@H](CC(=O)O)C(=O)N[C@@H](CO)C(=O)N[C@H](C(N)=O)C(C)C)[C@@H](C)CC)[C@@H](C)CC)[C@@H](C)O)[C@@H](C)O)[C@@H](C)O,nt,i,nt,nt,nt,nt,nt,nt,nt
O=C(CSc1cccc2cccnc12)Nc1cc(C(=O)O)cc(C(=O)O)c1,i,25µM,i,i,i,i,i,i,i
CCN(c1ccccc1)c1nnc(NC(=O)Nc2ccc(Br)cc2F)s1,nt,nt,i,nt,nt,nt,nt,nt,nt
Cc1ccc(-n2nc(CO)c(C(=O)NC(C)CCCc3ccccc3)n2)cc1 (configuration not stated),nt,nt,i,nt,nt,nt,nt,nt,nt
O=c1ccc2c(OCCCCOc3ccccc3)c3ccoc3cc2o1,nt,i,nt,nt,nt,nt,nt,nt,nt
CCc1ccc(OCCn2ccnc2)cc1,i,25µM,i,i,?,i,i,i,i
CCOc1ccc(N(C)S(=O)(=O)c2c(C(=O)N3CCC(C)CC3)c(C)n(C)c2C)cc1,nt,nt,i,nt,nt,nt,nt,nt,nt
c1ccc(C2=NNC(c3ccccn3)=NN2)nc1,i,7.94µM,i,i,?,i,i,i,?
CC(C)CCNC(=O)c1ccc2c(c1)N(Cc1ccccc1)C(=O)CS2=O (configuration not stated),?,i,?,i,nt,nt,nt,nt,nt
CC1CCCCN1C(=S)Nc1ccc(OC(F)F)cc1 (configuration not stated),i,i,i,i,nt,nt,nt,nt,nt
c1cc2c(cc1NC1CCCCCC1)OCO2,i,25µM,i,i,i,i,7.1µM,?,i
COc1ccc(C(=O)Nc2cccc(-c3cn4ccsc4n3)c2)cc1OC,nt,nt,i,nt,nt,nt,nt,nt,nt
CCn1c(SCC(=O)c2ccc(O)c(O)c2)nnc1-c1ccccc1,i,2.23µM,i,i,i,i,i,i,i
O=[N+]([O-])c1ccc(Sc2cccc[n+]2[O-])c2nonc12,i,0.35µM,i,i,2µM,2.2µM,6.3µM,16µM,6.3µM
COc1ccccc1CNC(=O)c1ccc2c(c1)sc1nc(-c3ccc(F)cc3)cn12,nt,nt,i,nt,nt,nt,nt,nt,nt
Cc1csc(NC(=S)NC(=O)c2ccccc2)n1,i,7.9µM,?,i,?,50µM,i,i,i
COc1cccc(CNC(=O)c2ccc(CSc3nc4ccncc4n3Cc3cccc(C)c3)cc2)c1,nt,nt,i,nt,nt,nt,nt,nt,nt
COCCNC(=S)N/N=C/c1ccc2c(c1)OCCO2,i,i,i,i,nt,nt,nt,nt,nt
CCN(CC(=O)NCc1ccc(F)cc1)C(=O)CN1CCN(c2ccc(OC)cc2)CC1,i,7.9µM,i,i,i,i,i,i,i
Cc1ccc(CN2CCN(Cc3ccco3)CC2)cc1,i,15.8µM,i,i,i,i,i,i,i
COc1ccc(CN2CCN(C(=O)c3cccc(OC)c3OC)CC2)cc1OC,i,20µM,i,i,i,i,i,i,i
COc1cc(CC(=O)Nc2nccs2)cc(OC)c1OC,i,i,i,?,nt,nt,nt,nt,nt
O=C(CSC(=S)N1CCCC1)c1cc(Br)cc(Br)c1O,?,14µM,i,i,?,25µM,i,i,?
O=c1cc2oc3cc(O)c(O)cc3c(-c3ccccc3O)c-2cc1O,15.8µM,15.8µM,i,i,i,i,?,i,i
SMILES,AmpC inh no detg,Giardia FBPA inh-1,AmpC inh detg,SARS PLpro yeast,Giardia growth,Mammal cell tox,Giardia FBPA inh-2,Rabbit FBPA inh,GAPDH counter
COC(=O)C(N)Cc1ccc(O)c(O)c1 (configuration not stated),i,?,i,i,nt,nt,nt,nt,nt
COc1ccc(CN2CCN(Cc3ccco3)CC2)c(OC)c1,i,12.6µM,i,i,?,i,i,i,i
COc1cc(CN2CCN(Cc3ccco3)CC2)cc(OC)c1,i,14.1µM,i,i,?,i,i,i,i
Cc1ccc(O)c(N)c1,i,nt,i,i,nt,nt,nt,nt,nt
COc1ccc(OC2C=CC(c3ccccc3)OC2CO)c(C(C)(C)C)c1 (configuration not stated),nt,i[12.9 µM],nt,nt,nt,nt,nt,nt,nt
Cc1cc(=O)n2cccc(O)c2n1,i,19.9µM,i,i,i,i,i,?,?
CC1(C)Cc2ccccc2C(Nn2cnnc2)=N1,i,i,i,i,nt,nt,nt,nt,nt
Cc1ccccc1CN1CCN(C(=O)c2ccco2)CC1,i,25µM,i,i,i[10.4 µM],i,i,i,i
COc1cc(CNc2ccc(N3CCCC3)cc2)cc(Cl)c1OC,i,1.8µM,i,i,i,i,18µM,32µM,?
COc1ccc(C2=NN(C(=O)c3cccs3)C(c3ccccc3OC)C2)cc1OC (configuration not stated),i,i,i,i,nt,nt,nt,nt,nt
CCN(CC)c1ccc(NC(=O)Cn2cc3c(n2)CCCC3)c(C)c1,nt,nt,i,nt,nt,nt,nt,nt,nt
COc1ccc(CNC(=O)c2ccc(C(C)(C)C)cc2)cc1,i,i,i,i,nt,nt,nt,nt,nt
Cc1nn(C(C)C(=O)NC2CCCCC2)c(=O)c2c1sc1ccccc12 (configuration not stated),nt,nt,i,nt,nt,nt,nt,nt,nt
Cc1ccc(-n2c3nc(=O)n(C)c(=O)c-3cc3c(Cl)cccc32)c(C)c1,nt,nt,i,nt,nt,nt,nt,nt,nt
CCOC(=O)N1CCN(C(=S)NC(=O)c2ccc(F)c(F)c2)CC1,i,16µM,i,i,i,i,i,i,i
NC(=S)c1cn(C2OC(CO)C(O)C2O)c2ncnc(N)c12 (configuration not stated),i,14.1µM,i,i,i,?,i,i,i
C=CCn1c(SCC(=O)c2ccc(O)c(O)c2)nnc1-c1ccccc1OC,i,3.15µM,i,i,?,?,i,i,i
CC(C)C(=O)OC/C(O)=C(\C#N)c1nc2ccccc2[nH]1,i,20µM,i,i,i[10.4 µM],i,i,i,i
COc1ccc(CNC(=O)CN(C)Cc2ccc(C(C)(C)C)cc2)cc1,i,22µM,i,i,i[10.4 µM],i,i,i,i
CN(C(=O)c1ccc(OCC=C(c2ccccc2)c2ccccc2)cc1)c1ccccc1I,nt,i,nt,nt,nt,nt,nt,nt,nt
Cc1ccc(NC2=C/C(=N\S(=O)(=O)c3cccs3)c3ccccc3C2=O)c(C)c1,?,?,i,i,nt,nt,nt,nt,nt
CCN(CC)C(=S)NC(=O)c1cc(OC)c(OC)c(OC)c1,i,17.7µM,i,i,i,i,i,i,i
CCOCCCNC(=O)c1cnc2sc(N3CCCCCC3)nn2c1=O,nt,nt,i,nt,nt,nt,nt,nt,nt
O=c1c2oc3ccccc3c2[nH]c(=S)n1-c1ccccc1,i,i,i,i,nt,nt,nt,nt,nt
CC[C@H](C)[C@H](NC(=O)[C@H](CC(C)C)NC(=O)[C@H](CO)NC(=O)[C@H](CCC(=O)O)NC(=O)[C@H](CC(C)C)NC(=O)[C@H](Cc1ccc(O)cc1)NC(=O)[C@H](CCCCN)NC(=O)[C@H](CCCCN)NC(=O)[C@H](C)NC(=O)[C@H](CO)NC(=O)[C@H](CC(C)C)NC(=O)[C@H](CCC(N)=O)NC(=O)CNC(=O)[C@H](CC(C)C)NC(=O)[C@H](CC(C)C)NC(=O)[C@H](CCCNC(=N)N)NC(=O)[C@H](CO)NC(=O)[C@H](Cc1ccccc1)NC(=O)[C@H](CC(=O)O)NC(=O)[C@H](CO)NC(=O)[C@@H](NC(=O)[C@H](Cc1ccccc1)NC(=O)[C@@H](NC(=O)CNC(=O)[C@H](CC(=O)O)NC(=O)[C@H](C)NC(=O)[C@@H](N)Cc1cnc[nH]1)C(C)C)[C@@H](C)O)C(N)=O,nt,i,nt,nt,nt,nt,nt,nt,nt
